AMA1-RON2 inh: inhibitors of Plasmodium falciparum AMA1-RON2 interaction | AlphaScreen AMA1-biotinylated RON2 peptide binding | Potency, µM (series often up to 58.2 µM), for the others: at the highest dose activity change, negative = inhibition, most hits filed as inhibitors | hit rate 0.2% among 360,000 | AID 720542;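 further: 0% = vehicle wells and -100% = peptide control; nearly all actives have a fitted effect of over 45% in size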
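AMA1 (3D7) with his tag at 25 nM final met compounds first, then biotinylated RON2 peptide at 25 nM; detection used donor plus acceptor beads, 10 µg/mL apiece, read by AlphaScreen after 30 min at room temperature.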
Pf growth 48h: P. falciparum growth inhibition at 48 hours (one generation). P. falciparum luciferase growth in erythrocytes, 48 h. hit rate 5.9% among 310,000. AID 504832. Potency, µM (series often up to 28.7 µM), for inactives: at the top dose activity change, negative = inhibition, hits mostly inhibitors; further: on the % scale 0 is the no-effect control and ±100 the full control effect
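Luciferase-expressing parasites in RBCs, 2% Hct / 0.1% parasitemia final; RPMI 1640 + 0.5% Albumax; 37 C, 5% CO2, one generation; luminescence read-out, lower signal = inhibition.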
SARS PLpro yeast: blocks SARS-CoV papain-like protease in a yeast assay; hit rate 0.19% among 330,000; AID 485353; Potency, µM (titrated, usually from 32.9 µM), inactives show top-dose activity, positive = growth rescue, actives largely listed as activators; S. cerevisiae expressing SARS-CoV PLpro, growth rescue; calls by dose curve; further: 0% is about no effect; nearly all actives have a fitted effect of over 55% in size
Pf growth 96h: inhibits malaria parasite growth, 96 h | hit rate 6.9% among 320,000 | P. falciparum luciferase reporter growth, 96 h | Potency, µM (titrated, usually from 28.7 µM), for inactives: at the top dose activity change, negative = inhibition, most hits filed as inhibitors; further: on the % scale 0 is the no-effect control and ±100 the full control effect
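P. falciparum expressing integrated firefly luciferase grown in erythrocytes (2% hematocrit, 0.05% parasitemia final) with compounds for 96 hours at 37 C, 5% CO2. Growth inhibition read as loss of luminescence after adding luciferase detection reagent.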
NS1 function inh: influenza NS1 inhibition. hit rate 0.4% among 270,000. AID 2326. Potency, µM (top dose mostly 46.1 µM), for the others: top-dose activity, positive = more growth; calls by dose curve; further: actives are rising curves; nearly all actives have a fitted effect of over 50% in size
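In this qHTS, NS1 from influenza A is expressed in budding yeast, where it slows growth. Cells are switched from glucose to 2% galactose medium (pH 6.0, -URA), treated with compound, and growth recovery is read at OD600.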
HCV inhibitor: blocks hepatitis C virus; hit rate 3.4% among 340,000; Potency, µM (top dose mostly 41.8 µM), without a hit: at the highest dose activity change, negative = inhibition, hits mostly inhibitors; Huh7.5.1 HCVcc-Cre infection, luciferase reporter, 44 h; further: on the % scale 0 is the no-effect control and ±100 the full control effect
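Cells (1,000/well) were plated 4 h before compound, then infected with HCVcc-Cre virus (~0.5 moi). After 44 h further culture, infection was read as luciferase luminescence following a 15 min substrate incubation at room temperature.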
Starred values were filed as active, the others as inactive; u = inconclusive; x = no result shown; [ ] = another dose, or the depositor's remark. Hits are enriched below; roughly 12% of the tested compounds scored in any of these assays. Unless noted, the call rests on the fitted dose curve; in most records, active means well fitted curve in the direction sought with a large enough effect; inconclusive means small, poorly fitted or top-dose-only effect, or another doubt; inactive means no such curve, though single readings can be large; an effect the other way counts as inactive or inconclusive. Potency means the concentration at half of the fitted maximal effect.

SMILES	AMA1-RON2 inh	Pf growth 48h	SARS PLpro yeast	Pf growth 96h	NS1 function inh	HCV inhibitor
Cc1ccc(C)c(NC(=S)NCCN(C2CCCCC2)C2CCCC2)c1	1.4%	10.4µM*	-2.3%	u	x	u
CCOC(=O)C1CCN(c2nc(-c3ccc(C)cc3)nc3ccccc23)CC1	-0.6%	u	2.7%	u	x	u
COc1ccc(-c2nc3c(Br)c(N)c(Br)cc3o2)cc1	5.3%	2.33µM*	3.6%	u	3.8%	u
Nc1nc(Nc2ccccc2Cl)cc(=O)[nH]1	12.5%	1.4%	1.1%	u	u	4.9%
O=C(O)Cc1ccc(NC(=O)Nc2ccc3c(c2)OCO3)cc1	12.9%	41.2%	8.7%	120.3%	4.2%	13.7%
Cc1ccc2c(c1)c1c(n2C)-c2[nH]ncc2CC1	2.7%	94.3%	-69.3%	43.9%	-4.7%	10µM*
Cc1ccc(-c2nnn(CC(=O)N(Cc3ccco3)C(C(=O)NC3CCCC3)c3cccs3)n2)o1 (configuration not stated)	6.3%	13.1µM*	4.3%	u	12.6%	-25.9%
CC(C)CNC(=O)CN(c1cccc(Cl)c1)S(C)(=O)=O	8.2%	1.1%	0.2%	2.5%	2.5%	6.2%
CCn1c(=O)c([N+](=O)[O-])c(N2CCN(Cc3ccc4c(c3)OCO4)CC2)c2ccccc21	u	u	-0.6%	u	1.3%	11.2µM*
CC(C)(C)NC(=O)c1ccc(COc2ccc(Cl)cc2Cl)o1	12.0%	-9.6%[0.00184 µM]	-4.9%	u	-11.1%	u
CC1=C(C(=O)N2CCOCC2)CC(CC(=O)NCCc2ccccn2)C(=O)N1Cc1ccc(C(C)(C)C)cc1 (configuration not stated)	3.1%	x	x	x	x	x
COc1ccc(N/C=C(\C#N)c2nc3ccccc3n2C)c(OC)c1	14.2%	u	-5.8%	-92.0%	-6.3%	5.01µM*
CCOc1cc(C(=S)N2CCCC2)ccc1OCC(=O)Nc1c(C)cc(C)cc1C	30.9%	2.33µM*	18.2%	41.1%	10.9%	u
CCCSc1nnc(CNC(=O)C23CC4CC(CC(C4)C2)C3)n1Cc1ccccc1	9.7%	13.1µM*	10.2%	u	-4.6%	-9.4%
CN(C)CCOC1c2ccccc2CSc2ccccc21 (configuration not stated)	-18.3%	x	x	x	x	-9.2%
CCN(CC)C(=O)CSc1nc2sc3c(c2c(=O)n1CCCOC)CCC3	7.5%	u	2.2%	-0.1%	3.4%	-19.8%
Cc1ccc(O)c(CNCCNCc2cc(C)ccc2O)c1	113.7%	7.38µM*	0.8%	2.62µM*	x	u
Cc1ccc(N2C(N)=C(C#N)C(c3cc(CN4CCOCC4)cs3)C3=C2CC(C)(C)CC3=O)cc1 (configuration not stated)	-1.9%	u	1.5%	-6.6%	x	u
c1ccc(-c2ccc(CN3C[C@@H]4C(c5ccccc5)C5(c6cccnc6)CC4(C5)[C@H]3c3ccccc3)cc2)cc1 (some centres not stated)	-0.4%	2.94µM*	-0.7%	4.15µM*	-0.5%	-1.5%[8.37 µM]
CCN(C(=O)CN1C(=O)S/C(=C\c2cccc(OC)c2)C1=O)C1CCS(=O)(=O)C1 (configuration not stated)	26.7%	u	-1.4%	8.28µM*	0.0%	19.6%
Cc1onc(C(=O)NCc2ccccn2)c1[N+](=O)[O-]	93.9%	28.2%	0.4%	16.4%	x	16.0%
CCCCn1c(SCC(=O)N2CCC(C)CC2)nc2ccsc2c1=O	25.2%	11.7µM*	1.7%	-44.1%	-17.9%	-26.8%
CC(=O)c1ccc2c(c1)C1C=CCC1C(c1ccncc1)N2 (configuration not stated)	-3.7%	-9.2%	-1.8%	132.0%	16.5%	-20.0%
CCOc1ccc(CCNC(=O)C2CC(=O)N(c3ccc4c(c3)OCCO4)C2)cc1OCC (configuration not stated)	-2.3%	u	-0.2%	3.29µM*	x	u
O=C(CSc1nnc(-c2ccc(F)cc2)o1)Nc1ccc(S(=O)(=O)N2CCCCCC2)cc1	-5.0%	9.28µM*	-4.0%	-12.5%	4.3%	-27.1%
SMILES	AMA1-RON2 inh	Pf growth 48h	SARS PLpro yeast	Pf growth 96h	NS1 function inh	HCV inhibitor
Cc1cccc(C)c1NC1=NC2(CCCCC2)N=C(N)N1	-11.6%	u	6.9%	95.4%	-2.7%	-4.8%
CC1CCc2sc(NC(=O)C3CC(Cl)=CCC3C(=O)O)c(C#N)c2C1 (configuration not stated)	-7.5%	4.3%	1.0%	-0.7%	12.9%	11.2%
Fc1cccc(F)c1/C=C/c1ccc2ccccc2n1	7.3%	87.8%	-34.9%	125.8%	-21.2%	-7.7%
CC(C)(C)C(=O)/C=c1\[nH]c(=O)/c(=C\c2ccc(F)cc2)s1	9.3%	u	-24.6%	x	-4.5%	-28.5%
O=C(Cn1nnc(-c2cccs2)n1)NCc1ccccc1	-9.2%	1.3%	-2.0%	4.7%	-2.1%	29.0%
COc1ccc(OCC(O)CNC(=O)c2c(-c3ccccc3)noc2C)cc1 (configuration not stated)	-6.0%	16.7%	0.7%	32.2%	-0.6%	-6.5%
COC(=O)C1=C(C)NC2=C(C(=O)CCC2)C1c1ccsc1 (configuration not stated)	x	7.5%	-10.8%	35.1%	-0.3%	x
O=C(Nc1ccc(Oc2cccnc2)cc1)C1CCN(Cc2ccccc2F)CC1	3.0%	u	0.8%	5.86µM*	-8.3%	u
Cn1c(SCCN2CCCC2)nnc1C1CCN(S(=O)(=O)c2cccc(F)c2)CC1	-2.7%	13.5%	-0.2%	0.0%	10.6%	3.4%
Cc1cc(-c2nnc(SCC(=O)Nc3cccc(F)c3)n2N)n[nH]1	7.4%	-20.9%	-2.5%	u	-5.5%	8.9%
O=C(N/C(=C\c1ccco1)C(=O)N1CCCC1CO)c1ccccc1 (configuration not stated)	23.3%	7.3%	0.3%	0.3%	5.8%	24.4%
CN(C(=O)CCCOc1ccc2[nH]c(=O)ccc2c1)C1CCCCC1	x	u	x	0.601µM*	0.8%	x
O=C(O/N=C(\c1ccccc1)c1ccccn1)c1cccc2ccccc12	36.2%	16.5%	-86.9%	9.28µM*	-65.7%	-11.0%
CCC1=C2CC[C@H]3C(=O)N(CC)C(=O)[C@H]3[C@H]2[C@@]2(Cc3ccccc3)C(=NCc3ccccc3)OC(=O)N2C1=O	0.0%	u	-0.2%	u	-1.9%	69.1%[8.37 µM]
Cc1cc(C)n(-c2nc3c(c(=O)[nH]c(=O)n3C)n2C)n1	0.3%	38.3%	-3.4%	0.2%	6.0%	10.3%
O=C(CC1SC(=Nc2ccccc2)N(CCc2ccccn2)C1=O)Nc1ccc(F)cc1 (configuration not stated)	16.9%	u	-11.0%	4.65µM*	-18.9%	-6.7%
Cc1ccc(C(=O)N2CCN(S(=O)(=O)c3ccc(C)cc3)CC2)cc1	-11.9%	-17.2%	23.6%	13.1µM*	0.2%	-1.6%
Cc1nc(/N=C(\N)NC(=O)c2ccccc2)nc2ccccc12	17.8%	16.8%	-11.6%	1.6%	-6.9%	u
CCn1c(=O)n(CC)c2cc(NC(=O)C(C)c3ccccc3)c(Br)cc21 (configuration not stated)	0.2%	u	-0.6%	6.4%	-19.2%	-29.7%
CC(=O)N1CCc2cc(S(=O)(=O)NCC(=O)NCc3ccccc3Cl)ccc21	-9.1%	-13.6%	-2.3%	9.28µM*	-3.8%	5.9%
O=C(Nc1nnc(SCC(=O)N2CCCC2)s1)C1CC(=O)N(c2ccc(F)cc2)C1 (configuration not stated)	-0.9%	-22.7%	7.0%	11.7µM*	28.9%	4.5%

Bioassay records as filed in PubChem.
